As a reminder, the AC50 is the midpoint of the concentration-response curve, whichever way the signal moves.

“And” between values parts separate entries of the source, which are not always exact repeats. Identical values can stand only once. Hit rate of the full screen: of about 16,000 compounds, about 5,800 (36%) were called active. Another 23% or so got no clear call; they are omitted. Calls follow the shape of the dose curve; as a rule, active = well fitted curve in the direction sought with a large enough effect; inconclusive = small, poorly fitted or top-dose-only effect, or effect the other way; inactive = no such curve, though single readings can be large or run the other way. The list shows a part of the results.
% is scaled to controls: 0 for no effect and ±100 for the full control effect.

The target of this assay is Cytochrome P450 2C19 (Homo sapiens) (UniProt P33261). Description: Cytochrome panel assay with activity outcomes. Conditions: recombinant CYP, pro-luciferin dealkylation, luminescence, p450-cyp2c19; series mostly up to 57.1 µM; activity, negative = inhibition: at the top concentration.
Cytochrome P450 2C19 (Homo sapiens), sequence (P33261 whole entry, looked up): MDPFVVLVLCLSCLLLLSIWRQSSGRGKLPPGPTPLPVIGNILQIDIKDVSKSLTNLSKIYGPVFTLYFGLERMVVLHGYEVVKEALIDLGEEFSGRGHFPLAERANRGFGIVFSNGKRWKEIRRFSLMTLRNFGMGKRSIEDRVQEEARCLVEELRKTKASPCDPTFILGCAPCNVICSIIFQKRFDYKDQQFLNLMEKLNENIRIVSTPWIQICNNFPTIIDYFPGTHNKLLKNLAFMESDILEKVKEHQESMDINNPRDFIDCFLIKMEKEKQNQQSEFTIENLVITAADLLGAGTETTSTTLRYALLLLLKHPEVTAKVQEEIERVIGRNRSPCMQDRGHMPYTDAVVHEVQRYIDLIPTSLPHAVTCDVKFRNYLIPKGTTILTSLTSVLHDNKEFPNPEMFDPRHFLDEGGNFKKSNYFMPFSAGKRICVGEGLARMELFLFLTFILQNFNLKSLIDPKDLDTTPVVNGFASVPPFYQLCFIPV
For the compound `COCCn1c(=O)c(-c2cn(C)c3ccccc23)nc2cnc(Oc3cccc(Cl)c3)nc21`, the “activity, negative = inhibition” value is -13.6% (inactive). As to `COc1ccc2c(c1)C(=O)N(c1ccccc1)C(=O)C2`, the AC50 was 11.2 µM (active). As to `CC(=O)NCCNc1nc(-c2ccccc2Cl)nc2ccccc12`, the AC50 is 3.98 µM (active). With `C[N+](C)(C)CCCSc1nc2ccccc2[nH]1`, the activity, negative = inhibition is 32.5% [at 11.4 µM] (inactive).

As to `COc1ccc(NC(=O)c2cc(S(=O)(=O)N3CCS(=O)(=O)CC3)ccc2Cl)cc1`, the “activity, negative = inhibition” value is 31.1% (inactive).

For `CC(C)NCCCOc1ccc(Cl)cc1Br`, the AC50 was 8.91 µM (active). Turning to `O=C(CCN1C(=O)c2ccccc2C1=O)Oc1ccc2ccccc2c1`, the “activity, negative = inhibition” value is -7.77% (inactive). On the same count and under the same terms, the same measure for `COCC(=O)N1CCC2(CC1)CCN(c1ncccn1)CC2`: 29.1% (inactive). With `Cn1c(=O)n(CC#N)c2ccccc21`, the “activity, negative = inhibition” value was 2.79% (inactive). For `CCC/C=C(\CCC)C(NC(=O)c1ccc(C(F)(F)F)cc1)c1ccc(C(F)(F)F)cc1` (centres undefined), the AC50 result is “inactive”. For `COc1ccc(C(C(=O)NC2CCCCC2)N(C(=O)Cc2c[nH]c3ccccc23)c2ccc(NC(C)=O)cc2)cc1OC` (centres undefined), the AC50 was 10 µM (active).

Turning to `CCOC(=O)N1CCN(CC(=O)c2ccc3c(c2)CCN3)CC1`, the AC50 was 14.1 µM (active). As for `Cc1ccccc1-c1nccc(NCc2cccs2)n1`, the AC50 is 3.98 µM (active). Still for that read-out and setting: the same measure for `CC1(C)CC(=O)c2cn3ncnc3nc2C1`: 15.8 µM (active).

In the case of `Cc1ccc(NC(=S)NC2CCCC2)cc1`, the AC50 was 3.55 µM (active). The same measure, in the same setting: the same measure for `Cc1nc(S(=O)(=O)N(C)c2ccccc2)c(C#N)c(C)c1Cl`: 6.31 µM (active). `Cc1ccc(/C(O)=C2/C(=O)C(=O)N(CCCn3ccnc3)C2c2ccccn2)cc1` (centres undefined): the AC50 was 2.82 µM (active). For the compound `Cc1ccc(C)c(NC(=O)Cn2nnc(C(=O)NCc3cccs3)c2N)c1`, the “activity, negative = inhibition” value was -1.93% (inactive). On to `COc1cc2ccc(=O)oc2cc1O`, for which the activity, negative = inhibition was -17.7% [at 25.6 µM] (inactive). Consider `CN1CCC(N(C)C(=O)CCc2nc3ccccc3c(=O)[nH]2)CC1`, for which the “activity, negative = inhibition” value was 11.4% (inactive). As to `Cc1cccc(CNc2ccnc(-c3ccccc3Cl)n2)c1`, the AC50 is 1.26 µM (active). Regarding `COC(=O)c1cc(NC(=O)CC2NC3CCCCC3NC2=O)cc(C(=O)OC)c1` (centres undefined), the “activity, negative = inhibition” value was -17.7% (inactive). For `COc1ccc(CCN(C)CCC(=O)Nc2c(C)cc(C)cc2C)cc1OC`, the “activity, negative = inhibition” value is 12.6% (inactive).

As to `Cc1ccc(-c2csc(N/N=C/c3ccco3)n2)cc1`, the AC50 was 7.94 µM (active).

As to `COc1ccc(CCN(C)Cc2ccc(OCc3ccccc3)c(OC)c2)cc1OC`, the “activity, negative = inhibition” value is -21.5% (inactive). The same measure, in the same setting: under `CC(C)c1ccc(/C=C2\C=C(c3ccc4ccccc4c3)OC2=O)cc1` stands -31.6% [at 11.4 µM] (inactive). For the compound `O=C(N/N=C/c1ccc([N+](=O)[O-])o1)c1cc(-c2ccncc2)nc2ccccc12`, the AC50 is 2.82 µM (active). Turning to `COc1ccc(-n2c(=O)c(C)nc3cnc(Oc4ccccc4)nc32)cc1`, the “activity, negative = inhibition” value was -13.4% (inactive). For `CC(=O)Nc1ccnc(-c2cccnc2)n1`, the “activity, negative = inhibition” value is 46.4% (inactive). In the case of `CCOc1ccccc1C1C(C(N)=O)=C(C)Nc2nc(-c3ccc(OC)cc3)nn21` (centres undefined), the AC50 is 10 µM (active). As for `O=C1CC[C@H](NC(=O)c2ccccc2)C(=O)N1`, the activity, negative = inhibition was 28.7% [at 11.4 µM] (inactive). Take `CS(=O)(=O)N1CCC[C@@]2(CCN(c3ccccc3)C2)C1`: the AC50 is 3.16 µM (active).

As for `CCOC(=O)N1CCN(c2nc(-c3ccco3)cc(C(F)(F)F)n2)CC1`, the AC50 is 4.47 µM (active). For `CCOc1cccc(CNCCNC(=O)c2nonc2N)c1`, the AC50 was 15.8 µM (active). Turning to `CCc1ccccc1NC(=O)c1nnn(CC(=O)Nc2ccccc2C)c1N`, the “activity, negative = inhibition” value is -8.56% (inactive). Regarding `COC(=O)[C@]1(C)CCC(c2ccc(C)cc2)=C(CC(=O)O)C1`, the activity, negative = inhibition is 11.9% [at 11.4 µM] (inactive).

Regarding `CC1=NN(c2ccc(F)cc2)C(=O)C1C(c1cccc(O)c1)c1c(C)[nH]n(-c2ccc(F)cc2)c1=O` (centres undefined), the AC50 was 17.8 µM (active). With `Clc1ccc2c(NCCNc3ccnc4cc(Cl)ccc34)ccnc2c1`, the activity, negative = inhibition is -22.5% [at 11.4 µM] (inactive).

Turning to `COc1ccc2oc(=O)c(C(=O)Oc3ccc(NC(C)=O)cc3)cc2c1`, the AC50 was 15.8 µM (active). For the compound `NC(=O)CN1CCOCCOCCOCCOCCOCC1`, the “activity, negative = inhibition” value is 33.6% (inactive). The same measure, in the same setting: the same measure for `Cc1ccc(C)c(/C(O)=C2\C(=O)C(=O)N(Cc3cccnc3)C2c2cccnc2)c1` (centres undefined): -0.22% (inactive). As to `O=[N+]([O-])c1ccc(C2=Nn3c(nnc3-c3ccc(Cl)cc3)SC2)o1`, the AC50 was 2.51 µM (active). Regarding `C=CCOc1cccc(CNn2cn[nH]c2=S)c1`, the half-maximal activity concentration (AC50) is 7.94 µM (active). Consider `CCOC(=O)N/N=C1/C[C@@H](O)[C@@H](O)[C@@H]2[C@@H]3C(=O)N(c4cccc(Oc5ccccc5)c4)C(=O)[C@H]3CC[C@H]12`, for which the activity, negative = inhibition was 42.4% [at 11.4 µM] (inactive).

As to `c1ccc(C(c2ccccc2)N2CC3(CCNCC3)C2)cc1`, the “activity, negative = inhibition” value is -26.7% (inactive). On the same count and under the same terms, under `c1ccc(C(c2ccccc2)N2CCCC3(CCNCC3)C2)cc1` stands -20.4% (inactive); under `O=[N+]([O-])c1ccc(NN=C2c3ccccc3Cc3ccccc32)c([N+](=O)[O-])c1`, -15.8% [at 11.4 µM] (inactive); under `C[N+]1(C)CCc2cc(O)c(O)cc2[C@H]1Cc1ccc(O)c(O)c1`, 26.9% [at 11.4 µM] (inactive). With `COc1ccc(C2/C(=C(/O)c3ccccc3)C(=O)C(=O)N2c2ccccn2)c(OC)c1` (centres undefined), the “activity, negative = inhibition” value was -17.8% (inactive). For the compound `CCc1cc2c(nc1CC)CCN(CC/C(C)=N/O[C@@H](C)c1cn([C@H](CO)Cc3ccccc3)nn1)C2`, the activity, negative = inhibition is -17.2% [at 11.4 µM] (inactive) and -16.8% [at 11.4 µM] (inactive). As for `COc1cccc(/C=N/n2nnc3c(cnn3-c3ccccc3)c2=O)c1`, the “activity, negative = inhibition” value was -9.6% (inactive). As for `CCCCN(C)CCCNC(=O)c1ccc(N2CCCC2=O)cc1`, the “activity, negative = inhibition” value is 15.5% (inactive). As for `COc1ccccc1CCn1c(=O)c(CCc2ccccc2)nc2cncnc21`, the AC50 is 3.16 µM (active).

Consider `O=c1c(-c2cccc(Cl)c2)nc2cncnc2n1Cc1ccccc1Cl`, for which the AC50 was 5.01 µM (active). Still for that read-out and setting: under `CCc1cc2c(=O)c(-c3nc4ccccc4[nH]3)coc2cc1OC(=O)N1CCOCC1` stands 15.8 µM (active). Turning to `COc1ccc(NC(=O)N2CC[C@@]3(CCCN(S(C)(=O)=O)C3)C2)cc1`, the “activity, negative = inhibition” value is 17.2% (inactive). For `COc1cc(/C=N\NC(=O)C2C(=O)NCC2c2ccccc2)cc(OC)c1O` (centres undefined), the “activity, negative = inhibition” value is -13.1% (inactive). Same read-out and setting: under `C=CCNC(=S)N/N=C/c1ccc(OCc2ccccc2)cc1` stands -0.29% (inactive).

On to `CCOC(=O)N/N=C1/C[C@@H](O)[C@@H](O)[C@@H]2[C@@H]3C(=O)N(Cc4ccccc4)C(=O)[C@H]3CC[C@H]12`, for which the activity, negative = inhibition was 10.9% [at 11.4 µM] (inactive). Same read-out and setting: under `N#CCCn1c(=O)c(-c2cccs2)nc2cnc(Nc3ccccc3)nc21` stands 2.63% (inactive). The same measure, in the same setting: the same measure for `Cc1c(NC(=O)Cn2ccc([N+](=O)[O-])n2)c(=O)n(-c2ccccc2)n1C`: -13.2% (inactive). As for `Cc1nc(S(=O)(=O)NC2CCCCC2)c(C#N)c(C)c1Cl`, the AC50 is 2.82 µM (active). `CCOC(=O)C1=C(C)NC(C)=C(C(=O)OCC)C1c1sccc1C`: the AC50 is 1.78 µM (active). Regarding `Cc1c(NC(C)C)c(=O)n(-c2ccccc2)n1C`, the “activity, negative = inhibition” value is 13.9% [at 25.6 µM] (inactive).

Take `CCCNC(=O)OC[C@@H]1O[C@H](CCO/N=C(\C)CCN2CCCCc3nc(C)c(C)cc32)C=C[C@@H]1Oc1ccc(OC)cc1`: the “activity, negative = inhibition” value is -12.9% [at 11.4 µM] (inactive). As for `O=C(N/N=C/c1ccc(OCc2ccccc2)cc1)c1cccs1`, the AC50 was 2.51 µM (active). On the same count and under the same terms, under `Cc1ccccc1NC(=S)NC(=O)c1cc(-c2ccccc2)nc2ccccc12` stands 2.82 µM (active).

Regarding `O=C(c1ccccc1)c1ccc2nc(-c3ccc(NC(=O)c4ccccc4Br)cc3)[nH]c2c1`, the AC50 was 5.62 µM (active). Same read-out and setting: the same measure for `Cc1ccc2c(c1)N(CC(=O)NCc1cccs1)C(=O)C(C)O2` (centres undefined): 2.51 µM (active). The same measure, in the same setting: the same measure for `CCOC(=O)C1(S(=O)(=O)c2ccc(Cl)cc2)CCN(Cc2ccc(Cl)cc2)CC1`: 2.24 µM (active). `Cn1c(=O)c(-c2cccs2)nc2cncnc21`: the “activity, negative = inhibition” value was -45.6% (inactive). On the same count and under the same terms, the same measure for `CCOC(=O)N/N=C/c1ccc(F)cc1`: -26% (inactive); for `COc1ccc(C(=O)N2CCC3(CC2)CN(c2ccncc2)C3)cc1`: 12.9% (inactive).

`COc1ccc(S(N)(=O)=O)cc1C(=O)NCCCN1CCN(c2ccc(C)cc2)CC1`: the “activity, negative = inhibition” value is -18.3% (inactive). Turning to `COc1ccc(S(=O)(=O)N2CCCN(CCC(=O)Nc3cccc(C(F)(F)F)c3)CC2)cc1`, the concentration at half-maximal activity (AC50) is 2.51 µM (active).

`c1csc(CNc2ccnc(-c3ccc4c(c3)OCO4)n2)c1`: the AC50 was 5.01 µM (active). With `N#C/C(=C\c1cc(Cl)cc(Cl)c1O)C(=O)NC1CCCCC1`, the AC50 is 15.8 µM (active). `COc1ccc(CNc2ccnc(-c3ccccc3C(F)(F)F)n2)c(OC)c1`: the AC50 was 10 µM (active). In the case of `CCOC(=O)c1cnc2cc(-c3ccc(C(C)(C)C)cc3)nn2c1N`, the AC50 is 0.562 µM (active). `CCCCNc1nc(-c2ccccc2)c(C(=O)OCC)cc1C#N`: the AC50 was 17.8 µM (active). As to `O=C(N/N=C/C=C/c1ccc([N+](=O)[O-])cc1)c1cccs1`, the “activity, negative = inhibition” value was -2.41% (inactive). On to `N[C@@H](CSCc1ccccc1)C(=O)O`, for which the activity, negative = inhibition is -4.77% [at 11.4 µM] (inactive). Consider `COc1cccc(/C=N/NC(=O)C(=O)NCc2cccnc2)c1`, for which the “activity, negative = inhibition” value is -29.3% (inactive).

Regarding `CC(C)c1ccc(N2C(=O)CC(Sc3nc4ccccc4o3)C2=O)cc1` (centres undefined), the AC50 is 1.78 µM (active). On the same count and under the same terms, under `c1ccc(Cn2c(CN3CCCC3)nc3ccccc32)cc1` stands 3.55 µM (active). Regarding `CSc1ccc2nnc(-c3cccc(F)c3)n2n1`, the AC50 was 15.8 µM (active). Take `CC(C)Oc1ccc(N2CC(C(=O)OCC(=O)NCc3ccccc3)CC2=O)cc1` (centres undefined): the AC50 is 15.8 µM (active). Same read-out and setting: the same measure for `O=C(NC12CC3CC(CC(C3)C1)C2)c1ccc(COc2ccc(Cl)cc2[N+](=O)[O-])o1`: 3.55 µM (active). The same measure, in the same setting: under `CC(=O)OCC(=O)[C@@]1(O)[C@H](C)C[C@@H]2[C@H]3CCC4=CC(=O)C=C[C@]4(C)[C@]3(F)[C@@H](O)C[C@@]21C` stands “inactive”; under `COc1ccc(S(=O)(=O)n2ccc(-c3cnc(-c4ccccc4)s3)n2)cc1`, 1.58 µM (active).

With `CCCC[C@H]1C[C@@H]1[C@@H]1N(P(=O)(c2ccccc2)c2ccccc2)C[C@@](O)(c2ccccc2)CC12CC2`, the “activity, negative = inhibition” value is -12.3% (inactive). Take `CC1(C)Cc2c(C#N)c(SCc3ccccc3)nc(N3CCOCC3)c2CO1`: the AC50 is 8.91 µM (active). As to `CS(=O)(=O)N1N=C(c2ccc(Br)cc2)CC1c1ccc2c(c1)OCO2` (centres undefined), the AC50 is 0.178 µM (active). `COc1ccc(C)cc1NC(=O)CCC(=O)Nc1nnc(C(F)(F)F)s1`: the “activity, negative = inhibition” value is -6.2% (inactive).

Source of the values: PubChem BioAssay AID1851 (National Center for Advancing Translational Sciences (NCATS), 2009).
